Data as given in PubChem BioAssay (Tox21).
Values joined by “and” are separate entries in the source; they are usually repeats but may differ in a detail not shown here. Equal entries are not always repeated. Inconclusive results are not listed. Where a call stands in place of a potency, no number is given. The source holds several records for some structures; these can differ, active in one and inactive in another. Active and inactive are the calls of the source. The call rests on the fitted dose curve; in most records, active means well fitted cell-killing curve with a large enough effect in the repeat runs; inconclusive means weak or mixed curves; inactive means flat fitted curve, though single readings scatter.

assay: qHTS RealTime-Glo MT Cell Viability Assay in HepG2 cells - 24 hour (AID 1224867); settings: RealTime-Glo luminescence; series mostly up to 76.8 µM; further: nearly all actives have a fitted effect of over 50% in size
Text: U.S. Tox21 Program National Center for Advancing Translational Sciences [NCATS] NIH Chemical Genomics Center [NCGC] U.S. Environmental Protection Agency [EPA] National Institutes of Environmental Health Sciences [NIEHS] National Toxicology Program [NTP] U.S. Food and Drug Administration [FDA] Tox21 Assay Overview: Measure of cell viability is critical in the cell-base assay. Analysis of cell viability is necessary for the characterization of cell responses to cytotoxic drugs and environmental stress. A RealTime-Glo MT Cell Viability Assay to monitor cell viability in real time of continues cell culture during 40 hours of compound treatment was used to screen Tox21 10K library compounds in HepG2 cells. The RealTime-Glo MT Cell Viability Assay is a nonlytic, homogeneous, bioluminescent method to measure cell viability in real time using a simple, plate-based method. The assay involves adding NanoLuc luciferase and a cell-permeant prosubstrate to cells in culture. Viable cells reduce the proprietary prosubstrate to generate a substrate for NanoLuc luciferase. This substrate diffuses from cells into the surrounding culture medium, where it is rapidly used by the NanoLuc Enzyme to produce a luminescent signal. The signal correlates with the number of viable cells, making the assay well suited for cytotoxicity studies.
Tox21 Assay Protocol Summary: The mixture of HepG2 cell suspension and reagents were dispensed at 600cells/6 ul/well in 1536-well tissue culture treated black solid bottom plates using a Multidrop dispenser. After the assay plates were incubated at a 37 C/5% CO2 incubator for 5 hours, 23 nL of compounds dissolved in DMSO, positive and negative controls was transferred to the assay plate by a pintool work station. The plates were incubated at 37 C for 40 hours. The luminescence intensity were measured at 0h, 8h, 16h, 24h, 32h and 40h time points using ViewLux plate reader during compound treatment.
Potency means the concentration at half of the fitted maximal effect.

| SMILES | Potency | activity change, negative = cytotoxicity |
| --- | --- | --- |
| CCCCCCCCCCCCCCCC[N+](C)(C)C | inactive and 49 µM (active) and 23.9 µM (active) |  |
| CC(=O)c1cc(C(C)(C)C)cc2c1CCC2(C)C | inactive |  |
| Clc1ccc(COC(Cn2ccnc2)c2ccc(Cl)cc2Cl)cc1 (stereo not given) | 43.5 µM (active) |  |
| N#CCCO | inactive |  |
| Clc1ccc(C(Cl)(Cl)Cl)c(Cl)c1 | inactive |  |
| CCCN(CC)CC1COC2(CCC(C(C)(C)C)CC2)O1 (stereo not given) | inactive |  |
| CC(C)C(=O)Cl | inactive |  |
| CC(=O)OC1(c2ccccc2)CCN(CCc2ccccc2)CC1 | inactive |  |
| CC(C)(C)OO | inactive |  |
| Clc1ccc(C(c2ccccc2Cl)C(Cl)(Cl)Cl)cc1 (stereo not given) | inactive |  |
| N#C/C=C/C#N | inactive |  |
| C[CH2][Hg][N]1C(=O)C2C(C1=O)C1(Cl)C(Cl)=C(Cl)C2(Cl)C1(Cl)Cl (stereo not given) | 6.57 µM (active) |  |
| CC1(C)CC/C(=C/c2ccc(Cl)cc2)C1(O)Cn1cncn1 (stereo not given) | inactive |  |
| CC(=O)C(Cl)(Cl)Cl | inactive |  |
| OC(c1ccc(Cl)cc1)(c1ccc(Cl)cc1)C(Cl)(Cl)Cl | inactive |  |
| Cc1ccc(CCl)cc1 | inactive |  |
| C[C@]12CC[C@H]3[C@@H](CCC4=CC(=O)CC[C@@]43C)[C@@H]1CC[C@@H]2O | inactive |  |
| CC(C)Oc1cccc(NC(=O)c2ccccc2C(F)(F)F)c1 | inactive |  |
| CCCCCCCCCCCCCCCCCCn1cc[n+](C)c1 | 34.5 µM (active) |  |
| COc1cccc2c1C(=O)c1c(O)c3c(c(O)c1C2=O)C[C@@](O)(C(=O)CO)CC3OC1CC(N2CCOC(OC)C2)C(O)C(C)O1 (stereo not given in full) | 1.9 µM (active) |  |

| SMILES | Potency | activity change, negative = cytotoxicity |
| --- | --- | --- |
| ClCc1ccc(Cl)cc1Cl | inactive |  |
| CCC(C)c1cc([N+](=O)[O-])cc([N+](=O)[O-])c1OC(=O)C=C(C)C (stereo not given) | 49 µM (active) |  |
| CN(C)C(=S)[S-].CN(C)C(=S)[S-].[Cu+2] | 2.67 µM (active) |  |
| CC(C)N1C(=O)N(c2ccccc2)CSC1=NC(C)(C)C | inactive |  |
| C[C@H]1CC[C@@H]2[C@@H](C)[C@H]3[C@H](C[C@H]4[C@@H]5CC=C6CC(O[C@@H]7O[C@H](CO)[C@H](O)[C@H](O[C@@H]8O[C@H](CO)[C@@H](O)[C@H](O)[C@H]8O)[C@H]7O[C@H]7O[C@@H](C)[C@H](O)[C@@H](O)[C@H]7O)CC[C@]6(C)[C@H]5CC[C@]34C)N2C1 (stereo not given in full) | 50.6 µM (active) |  |
| Fc1cccc(Cl)c1CCl | inactive |  |
| COC(=O)N(C(=O)N1COC2(C(=O)OC)Cc3cc(Cl)ccc3C2=N1)c1ccc(OC(F)(F)F)cc1 (stereo not given) | inactive |  |
| CC(Cl)CN(C)C (stereo not given) | inactive |  |
| CCCCCCCCCCBr | inactive |  |
| Brc1c(Br)c(Br)c(Oc2c(Br)c(Br)c(Br)c(Br)c2Br)c(Br)c1Br |  | -1.54% [at 15.8 µM] (inactive) |
| Oc1c(Br)c(Br)c(Br)c(Br)c1Br | inactive |  |
| Cn1[nH]nnc1=S | inactive |  |
| CN(C)C1CSSSC1 | inactive |  |
| NC(=O)CCl | inactive |  |
| C[C@]12CC[C@@H]3c4ccc(OC(=O)N(CCCl)CCCl)cc4CC[C@H]3[C@@H]1CC[C@@H]2O | inactive |  |
| C=CCOC(N)=O | inactive |  |
| CC(c1ccc(O)cc1)c1ccc(O)cc1 | inactive |  |
| N#Cc1c(-c2ccc(Cl)cc2)[nH]c(C(F)(F)F)c1Br | inactive |  |
| CC(C)OC(=S)S | inactive |  |
| CC(=[OH+])/C=C(/C)[O-].CC(=[OH+])/C=C(\C)[O-].CC(=[OH+])/C=C(\C)[O-].[Al] | inactive |  |
